A selection: hits, their analogues and other compounds. The true share with any hit is near 2.5%.
p53ts 39C kill: cytotoxicity in p53ts cells at nonpermissive temperature; H1299-p53A138V viability at 39C, ATP luminescence, 24 h; Potency, µM (top dose mostly 46.1 µM), actives largely listed as cytotoxic; hit rate 1.5% among 130,000; AID 902; further: nearly all actives have a fitted effect of over 55% in size
IkB signaling: inhibitors of IkB signaling in ABC-DLBCL cells. hit rate 0.04% among 110,000. Potency, µM (highest dose often 57.1 µM). ABC-DLBCL IkBa-CBG/CBR dual luciferase ratio, 4 h; response scale: scaled: untreated 0%, proteasome inhibitor 100%; active means well fitted curve in the direction sought with a large enough effect in the signal ratio, not every such curve was filed as active; inconclusive means small, poorly fitted or top-dose-only effect, or a change in a side signal; the % refers to the signal ratio;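 further: the direction sought is a rising ratio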
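Luminescence ratio of IκBα-fused green versus native red beetle luciferase in OCI-Ly3 cells, 4 h post-doxycycline with compound; red signal alone, scaled from basal (0%) to zero light (-100%), flagged nonspecific or cytotoxic effects.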
p53ts 32C kill: kills p53ts cells at the permissive temperature; H1299-p53A138V at 32C, ATP luminescence viability, 24 h; Potency, µM (highest dose often 46.1 µM), hits mostly cytotoxic; hit rate 0.93% among 130,000; AID 924; further: nearly all actives have a fitted effect of over 55% in size
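H1299-p53 A138V cells (temperature-sensitive p53) exposed 24 h to up to 46 uM compound at 32C, where p53 is wild-type in conformation. Viability read as ATP luminescence and normalised to DMSO and 100 uM tamoxifen. AC50 fitted with the Hill equation.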
Casp1 inh: caspase-1 (human) inhibition, allosteric or competitive | P29466 | Caspase-1 enzyme, Ac-WEHD-AFC fluorogenic rate | Potency, µM (series often up to 57.5 µM), most hits filed as inhibitors | hit rate 0.03% among 75,000
Caspase-7 inhib: blocks human caspase-7 allosterically or competitively; AID 889; recombinant caspase-7, Ac-DEVD-AFC fluorescence rate; hit rate 0.02% among 75,000; Potency, µM (top dose mostly 57.5 µM), usual class: inhibitors; P55210; active means well fitted inhibition curve with a large enough effect in the main read-out, with a control signal flat, not every such curve was filed as active; inconclusive means small, poorly fitted or top-dose-only effect, or a change in a side signal
FLuc inh: blocks Photinus pyralis firefly luciferase activity | purified firefly luciferase, luminescence, 8 min | Potency, µM (top dose mostly 57.1 µM), usual class: inhibitors | hit rate 2.2% among 72,000 | AID 411; further: nearly all actives have a fitted effect of over 40% in size
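Titration-based qHTS; buffer 50 mM imidazole pH 7.2, 50 mM KCl, 7 mM MgCl2, 10 uM ATP, 0.01% Tween 20, 0.05% BSA; luciferase/luciferin detector mix added after compound; 8 min, ambient; luminescence.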
A number is an active result; – = inactive; ? = inconclusive; · = no result shown; [ ] = dose if it differs, or a comment. Unless noted, the call rests on the fitted dose curve; in most records, active means well fitted curve in the direction sought with a large enough effect; inconclusive means small, poorly fitted or top-dose-only effect, or another doubt; inactive means no such curve, though single readings can be large; an effect the other way counts as inactive or inconclusive.

SMILES | p53ts 39C kill | IkB signaling | p53ts 32C kill | Casp1 inh | Caspase-7 inhib | FLuc inh
CCn1c(=O)n(CC)c2cc(N3CCCCC3)c(NC(=O)Nc3ccccc3C(F)(F)F)cc21 | ? | ? | – | · | · | ·
O=C(COc1ccc(Cl)cc1Cl)Nc1ccccn1 | 0.63µM | ? | 0.4µM | – | – | 0.079µM
CCCCC[C@H](O)/C=C/[C@H]1[C@H](O)CC(=O)[C@@H]1C/C=C\CCCC(=O)O | – | · | – | – | – | ·
CCOc1ccc(NC(=O)Cn2c(=O)n(-c3ccccc3)c(=O)c3ccc(C(=O)NCc4ccc5c(c4)OCO5)cc32)cc1 | 13µM | – | ? | · | · | ·
Cc1cc(C)cc(OCCn2c(C3CC(=O)N(c4ccccc4Cl)C3)nc3ccccc32)c1 (configuration not stated) | – | ? | – | · | · | ·
COc1ccc(Cn2c(=O)n(-c3ccc(F)c(Cl)c3)c(=O)c3c2c2cc(OC)ccc2n3C)cc1 | – | – | – | · | · | ·
CCCOc1ccc(-c2nc3ccccc3c(=O)o2)cc1 | 5µM | – | 10µM | · | · | ·
Cc1cccc(NS(=O)(=O)Cc2ccccc2)n1 | – | · | – | · | · | ·
COc1ccccc1NC(=O)c1cc2ccc3cccnc3c2[nH]1 | 7.9µM | – | 10µM | · | · | ·
CSc1n[nH]c(NCc2ccc(Cl)cc2)n1 | – | · | – | · | · | ·
CCOC(=O)c1sc(Nc2nc3c(OC)cccc3s2)nc1C | – | – | – | – | – | 16µM
Cn1ncc2c1ncn1nc(CCc3ccccc3)nc21 | – | – | – | – | – | –
CCOC(=O)CSc1nnc2n1C(C)(C)Cc1ccccc1-2 | – | – | – | – | – | –
COCc1nnc(NC(=O)c2sc3ccccc3c2Cl)s1 | 16µM | ? | ? | – | – | 20µM
COC(=O)CSc1nc(N)c2c3c(sc2n1)CCCC3 | · | · | · | · | · | 13µM
Cc1c(N=Cc2nc3ccccc3n2C)c(=O)n(-c2ccccc2)n1C | – | – | – | – | – | 4µM
NC(=O)c1ccccc1NS(=O)(=O)c1cccs1 | – | – | – | – | – | –
CCOC(=O)Cc1csc(NC(=O)CSc2nnc(-c3ccc(C)cc3)o2)n1 | 7.9µM | – | 13µM | – | – | –
O=C(Nc1ccc2nc(-c3cccs3)[nH]c2c1)c1cccs1 | ? | ? | ? | – | – | 12.6µM
O=C(Cc1ccc(F)cc1)NCCc1csc(-c2ccc(C(F)(F)F)cc2)n1 | 20µM | – | – | · | · | ·
CC1CCC(NC(=O)C2CCN(c3cnccn3)CC2)CC1 (configuration not stated) | – | – | – | – | – | –
COc1ccc(-c2nc(C#N)c(NCCc3ccccc3)o2)cc1 | – | – | – | – | – | –
Cc1ccc(C(=O)Nc2ccncc2)o1 | – | – | – | – | – | –
CCOc1ccc(-c2nn(CC(=O)NC3CCCC3)c3c2cnc2ccc(F)cc23)cc1 | – | – | – | · | · | ·
CN1CCN(Cc2c(O)ccc3occ(C(=O)c4ccccc4)c23)CC1 | – | – | – | – | – | –
SMILES | p53ts 39C kill | IkB signaling | p53ts 32C kill | Casp1 inh | Caspase-7 inhib | FLuc inh
CCn1c(=O)n(CC)c2cc(N3CCCC3)c(NC(=O)Nc3cc(C)cc(C)c3)cc21 | 13µM | ? | ? | · | · | ·
CCN(CC)CC[n+]1ccc2c(C)c3[nH]c4ccc(O)cc4c3c(C)c2c1 | –[9.22 µM] | –[11.4 µM] | –[9.22 µM] | –[11.5 µM] | –[11.5 µM] | –[11.4 µM]
CCc1ccccc1NC(=O)c1cc(-c2ccc(Cl)s2)nc2ccccc12 | 10µM | ? | ? | · | · | ·
O=C(Cn1c(=O)n(Cc2ccccc2)c(=O)c2sc3ccccc3c21)Nc1ccccc1 | 12.6µM | – | ? | · | · | ·
Cc1ccc(NC(=O)c2ccc3[nH]c(C)cc(=O)c3c2)cc1 | – | – | – | · | · | ·
CCC(C)NC(=O)c1cc(Sc2cccc(Cl)c2)nc2ccccc12 (configuration not stated) | – | – | – | · | · | ·
Clc1ccc(-n2ncc3c(NCc4ccco4)ncnc32)cc1 | · | · | · | · | · | 4µM
c1ccc(-c2nc(-c3ccccn3)no2)cc1 | 7.1µM | · | 5.6µM | · | · | ·
O=C(Nc1ccc2c(c1)OCCO2)c1ccco1 | 13µM | – | 16µM | – | – | 10µM
Cc1ccc(S(=O)(=O)NCCc2csc(-c3cccc(F)c3)n2)cc1 | 16µM | ? | – | · | · | ·
COc1ccc(Cn2nnnc2C(c2cccs2)N2CCOCC2)cc1 (configuration not stated) | – | – | – | – | – | –
N#CCSc1nnc2c(Cl)cc(Cl)cn12 | – | – | – | – | – | –
CCOc1ccccc1CNC(=O)c1oc2ccc3c(c2c1C)C(=O)CC(C)(C)O3 | – | – | – | · | · | ·
CCCCCCCC[N+](CCCCCCCC)(CCCCCCCC)CCCCCCCC | 16µM | ? | ? | – | – | ·
CCCCS(=O)(=O)c1nc(-c2ccc(Br)cc2)cc(-c2ccccc2)c1C#N | ? | 3.2µM | 2µM | · | · | ·
O=C(Nc1ccccc1)N1CCC(c2ccccc2)C1 (configuration not stated) | ? | ? | ? | – | – | 16µM
Cc1ccc(C2CCN(C(=O)Nc3ccc(Cl)cc3)C2)cc1 (configuration not stated) | – | – | – | · | · | ·
c1ccc(C2Nc3ccccc3-c3nc4ccccc4n32)nc1 (configuration not stated) | · | · | · | · | · | 4µM
CCc1nc(N2CCCC2)c(C#N)c2c1CCCC2 | · | · | · | · | · | –
CC(=O)Nc1ccc2nc(-c3ccccn3)[nH]c2c1 | 6.31µM | – | 3.98µM | – | – | 12.6µM
Cc1ccc(C)c(Nc2cc(C(=O)NCCCN(C)C3CCCCC3)c3ccccc3n2)c1 | ? | ? | – | · | · | ·
CCCCN(CCCC)CCCNC(=O)c1cc(-c2ccc(Cl)s2)nc2ccccc12 | ? | ? | – | · | · | ·
C/C=C/c1ccc(Oc2nnnn2-c2ccc(C(N)=O)cc2)c(OC)c1 | – | – | – | – | – | –
COc1ccc(-c2noc(-c3ccco3)n2)cc1OC | – | – | ? | – | – | 13µM
Cc1ccc(S(=O)(=O)Cn2nnnc2C(C(C)C)N2CCN(Cc3ccco3)CC2)cc1 (configuration not stated) | – | – | – | – | – | –
SMILES | p53ts 39C kill | IkB signaling | p53ts 32C kill | Casp1 inh | Caspase-7 inhib | FLuc inh
CCCN1CCN(CCCNC(=O)c2ccc3c(c2)sc2nc(-c4ccc(OCC)cc4)cn23)CC1 | 13µM | ? | ? | · | · | ·
CCCn1c(CNc2ccc(Br)cc2)nc2ccccc21 | – | ? | – | – | – | –
Cc1[nH]n2c(=O)cc(C(C)C)nc2c1-c1ccccc1 | 13µM | – | – | – | – | –
COc1ccccc1N1CCN(c2ccc(-c3ccccc3)nn2)CC1 | 2µM | 4µM | 3.2µM | – | – | 0.63µM
COc1ccc(-c2nn(-c3ccccc3)cc2/C=N/n2cnnc2)cc1OC | – | – | – | – | – | ?
O=C(Nc1ccc(N2CCN(C(=O)c3ccco3)CC2)c(Cl)c1)c1cc2ccccc2o1 | ? | – | 13µM | – | – | –
O=C(Cn1c(=O)oc2cc(S(=O)(=O)N3CCc4ccccc43)ccc21)NC1CCCC1 | – | – | – | – | – | –
CCCOC(=O)Cn1c(=O)c2cc3c(=O)n(CC(=O)OCCC)c(=O)c3cc2c1=O | – | – | – | – | – | ?
CC(NC(=O)c1ccc2c(c1)CCN2S(C)(=O)=O)c1ccccc1 (configuration not stated) | – | – | – | · | · | ·

From PubChem BioAssay
